In PubChem BioAssay (NCI) one finds growth data, which are given here for 5 compounds.

What all share (assay): NCI-60 one-dose screen, 48 h (100 = growth as untreated, 0 = no growth, -100 = all killed)
Assay [1] deals with NCI-H23 lung.
Assay [2] deals with NCI-H322M lung.
The subject of assay [3] is HOP-62 NSCLC.
Assay [4] concerns NCI-H460 lung.
The subject of assay [5] is HOP-92 NSCLC.
Assay [6] concerns NCI-H522 lung.
Assay [7] has as its system A549/ATCC NSCLC.
For assay [8], the system named is 786-0 renal.
Assay [9] has as its system COLO 205 colon.
Assay [10] deals with DU-145 prostate.

Where “and” joins values, the source holds several entries; their conditions need not be identical. Identical values can stand only once. About 83,000 compounds went through this panel and 20% of them were active in at least one assay; those are over-represented in the sample as a whole.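 Each cell line was grown in a 96-well plate and treated with one concentration of compound for 48 hours. Values below 10 were considered active.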 Unmarked numbers belong to inactive results. Calls of active or inactive are those of the source. Starred links: 1 amine or outer side, 2 acyl side, 3 side chain; linkers in the order of their positions; H or OH if unused. Positions of bridges follow the written chain, without caps; N, C: chain ends. Non-standard residues stand in square brackets, D forms with d. Residues, ends and D or L forms follow the SMILES beside them. Chains are numbered I, II in the order given. Actinocin(9to1) = Cc1c2oc3c(C)ccc(C(=O)[*:1])c3nc-2c(C(=O)[*:2])c(N)c1=O; aThr = C[C@H](O)[C@H](N)C(=O)O; NMeV = CN[C@H](C(=O)O)C(C)C; Sar = CNCC(=O)O

Consider `Cc1c2oc3c(C)ccc(C(=O)N[C@@H]4C(=O)N[C@H](C(C)C)C(=O)N5CCC[C@H]5C(=O)N(C)CC(=O)N(C)[C@@H](C(C)C)C(=O)O[C@H]4C)c3nc-2c(C(=O)N[C@@H]2C(=O)N[C@H](C(C)C)C(=O)N3CCC[C@H]3C(=O)N(C)CC(=O)N(C)[C@@H](C(C)C)C(=O)O[C@H]2C)c(N)c1=O` (I: [aThr][dV]P[Sar][NMeV] / II: [aThr][dV]P[Sar][NMeV]; ester I:1-I:C, II:1-II:C; linker I:N-II:N via Actinocin(9to1)), for which the growth is 53.2% in [1] (0.0025 µM); -50.9% (active) in assay [1] (10 µM); 64.7% in assay [2] (0.0025 µM); 7.68% (active) in [2] (10 µM); 41.2% in assay [3] (0.0025 µM); -16.9% (active) in assay [3] (10 µM). Moreover, the growth in assay [4] (0.0025 µM) is 16.7%; in assay [4] (10 µM), -22.4% (active); in assay [5] (0.0025 µM), 50.7%; in assay [5] (10 µM), -16.3% (active); in [6] (0.0025 µM), 33.9%; in assay [6] (10 µM), -38.4% (active). Also, the growth in [7] (0.0025 µM) is 36.8%; in [7] (10 µM) it was -38.9% (active); in [8] (0.0025 µM), 41.8%; in assay [8] (10 µM), -3.24% (active); in assay [9] (0.0025 µM) it was 44.2%; in [9] (10 µM), -56.7% (active). In addition, the growth is 41.6% in [10] (0.0025 µM) and -30.5% (active) in assay [10] (10 µM).
For `O=c1[nH]cc(F)c(=O)[nH]1`, the growth in assay [1] (10 µM) is 55% and 55.2%; in [1] (25 µM), 39%; in assay [1] (50 µM), 41.6%; in assay [2] (10 µM), 62.5% and 58.5%; in [2] (25 µM), 59.5%; in assay [2] (50 µM) it was 48.6%. In addition, the growth in assay [3] (10 µM) was 46.6% and 82.3%; in assay [3] (25 µM), 47.8%; in assay [3] (50 µM), 42.4%; in [4] (10 µM), 16% and 20%; in [4] (25 µM) it was 13%; in assay [4] (50 µM), 13.9%. Besides, the growth in [5] (10 µM) is 87.3% and 49.3%; in [5] (25 µM), 50.6%; in assay [5] (50 µM), 75.7%; in assay [6] (10 µM), 62.1% and 62.2%; in [6] (25 µM), 58%; in assay [7] (10 µM) it was -11.5% (active). Also, the growth in assay [7] (25 µM) is 34.2%; in assay [7] (50 µM), 31.2%; in [8] (10 µM), 64.2% and 62.2%; in [8] (25 µM), 48.7%; in assay [8] (50 µM), 59%; in assay [9] (10 µM) it was 51.4% and 39.4%. The growth is 40.2% in assay [9] (25 µM); 33.5% in assay [9] (50 µM); 57.4% and 65.3% in [10] (10 µM); 35.5% in [10] (25 µM); 20.5% in assay [10] (50 µM).
As for `O=C(/C(=C/c1ccccc1)CBr)c1ccccc1`, the growth is 73.1% in assay [1] (10 µM); 90.4% in [2] (10 µM); 109% in assay [3] (10 µM); 86.4% in assay [4] (10 µM); 86.3% in assay [5] (10 µM); 55.8% in assay [6] (10 µM). Besides, the growth is 90.1% in [7] (10 µM), 94.5% in assay [8] (10 µM), 92.6% in assay [9] (10 µM) and 87.6% in [10] (10 µM).
`CN1CCN(c2ccc3nc(-c4ccc5nc(-c6ccc(O)cc6)[nH]c5c4)[nH]c3c2)CC1`: the growth in assay [1] (10 µM) was 74%; in assay [2] (10 µM) it was 106%; in [3] (10 µM) it was 95.8%; in assay [4] (10 µM), 107%; in [5] (10 µM) it was 42.1%; in assay [6] (10 µM) it was 47%. Besides, the growth in assay [7] (10 µM) is 62.1%; in assay [8] (10 µM), 87.2%; in assay [9] (10 µM), 72%; in [10] (10 µM), 84.5%.
As to `CN(C)CCC(=O)c1c[nH]c2ccccc12`, the growth was 110% in assay [1] (10 µM); 94% in [2] (10 µM); 94.4% in assay [3] (10 µM); 113% in assay [4] (10 µM); 91.8% in [6] (10 µM); 110% in assay [7] (10 µM). Moreover, the figures for the growth in assay [8] (10 µM), in [9] (10 µM) and in assay [10] (10 µM) were 98.8%, 111% and 111%, respectively.
